In PubChem BioAssay (NCI):
Compounds without any hit were thinned out: in the full panel of roughly 79,000, 15% have a hit. Values without a mark were called inactive. The source made the active and inactive calls. No stated cut-off is given here; in the data, active means growth inhibition above about 70%; inactive means the rest.

Assay: NCI Yeast Anticancer Drug Screen. Data for the rad50EPP+ strain (AID 151);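 further: 0% = growth of vehicle-treated control cultures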
Settings: S. cerevisiae rad50 mutant strain, hits give high values
Procedure: Growth inhibition of yeast strains with defined genetic alterations is measured as a screen for potential anti-cancer activity. Selected strains with alterations in DNA damage repair or cell cycle control were exposed to compounds and growth inhibition was measured relative to vehicle treated controls. The strain used in this assay is rad50EPP+

Row | Structure (SMILES) | growth inhibition (at 1.2 µM) | growth inhibition (at 3.7 µM) | growth inhibition (at 11.0 µM) | growth inhibition (at 33.0 µM) | growth inhibition (at 100.0 µM)
1 | c1ccc2c(c1)c1ncccc1c1nccnc21 | 15% | 33% | 43% | 69% | 63%
2 | CC(C)(Br)C(=O)/C=C/c1ccc(Cl)c(Cl)c1 | 4% | 3% | 3% | 3% | 3%
3 | O=C1c2ccccc2C(=O)c2c(NC3CCCCC3)ccc(Nc3ccc(S(=O)(=O)O)cc3)c21 | -2% | 5% | 56% | 80% (active) | 63%
4 | O=C(CCCN1CCC2(CC1)CC(=O)N(N1CCCCCC1)C2=O)c1ccc(F)cc1 | -2% | -2% | -1% | -1% | 0%
5 | CC(=O)Oc1ccc2c(c1)Cc1cc(N=C3C=CC(=O)O3)ccc1-2 | 78% (active) | 96% (active) | 99% (active) | 98% (active) | 93% (active)
6 | Nc1ccn(C2OC(CO)C3[O][Sn]([c]4ccccc4)([c]4ccccc4)[O]C32)c(=O)n1 (stereo not given) | 1% | -5% | -1% | 6% | 13%
7 | COC1=CC(=O)C(C2(OC(C)C)OC(=O)C(Cl)=C2Cl)=CC1=O (stereo not given) | 8% | 48% | 94% (active) | 99% (active) | 99% (active)
8 | NNc1c(F)c(F)cc(F)c1F | 2% | -1% | 21% | 54% | 82% (active)
